The values below come from PubChem BioAssay.

Each structure is given as a SMILES string. The source made the active and inactive calls.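 How the source made its calls, unless noted: active means fluorescence slope higher than the sample average by over 3 SD (cut at about -0.22 in these data, passing the limit was not always enough); inactive means the rest.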

The inhibition is the relative decrease from the control value, in per cent.

Test [1] can be described thus: inhibitors of TNFa-induced NFkB p65 translocation, primary screen, imaging, HUVEC, MLSMR starter and 10KST1 sets (AID 438;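 active means inhibition above 20% together with a positive visual image hit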;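 further: compound added about 3h40 before a 20 min TNFalpha stimulation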;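 on inhibition: signal is the nuclear over cytoplasmic p65 intensity ratio per well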). The following applies: HUVEC TNFa-induced p65 nuclear translocation; cell count: measured here: nuclei count (cytotoxicity indicator), at 2.08 µM; inhibition: at 2 µM, stronger effect = higher value, 0% TNFa-plus-vehicle, 100% no-TNFa wells.
Test [2] is described as follows: inhibitors of mutant huntingtin aggregation, primary screen, imaging, exon1htt(103Q)mCFP cells, high-content imaging (AID 483;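 active means visual image review flags a hit and inhibition of aggregation exceeds 20%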;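 further: compound exposure lasted 3 days before fixation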;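 on nuclei count: percent of the per-plate median nuclei count of sample wells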). As to conditions: exon1htt(103Q)mCFP cell line, aggregate imaging, at 2 µM; inhibition of aggregation: stronger effect = higher value; nuclei count: measured here: cell count, toxicity.
A short description of test [3]: inhibitors of E-selectin induction by TNFa, primary screen, imaging, HUVEC, immunofluorescence, MLSMR starter and 10KST1 sets (AID 487;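 active means visually confirmed hit in the image check and inhibition above 20%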;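 on inhibition: signal is fraction of cell area covered by stained E-selectin grains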;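 on nuclei count: 100% = median nuclei count of all wells on the same plate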). The following applies: HUVEC TNFalpha-induced E-selectin immunofluorescence imaging, at 2 µM; inhibition: stronger effect = higher value; nuclei count: measured here: cell number, toxicity.
Test [4] addresses Voltage-gated potassium channel subunit beta-2 (Rattus norvegicus) (UniProt P62483). In words: KvBeta enzyme negative modulators, primary screen, biochemical, NADPH fluorescence (AID 622).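 Further: slope of raw intensity against log time taken from 70 to 1610 s.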 The following applies: recombinant KvBeta, 4-cyanobenzaldehyde reduction, at 10 µM, stronger effect = higher value.
Test [5] has the same target. In words: KvBeta positive modulators, primary screen, biochemical, NADPH fluorescence (AID 623;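 active means NADPH fluorescence slope more negative than the mean of all samples by about 3 SD, 99.7% confidence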;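 further: fluorescence intensity change per second fitted from 20 to 320 s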). As to conditions: Recombinant KvBeta, NADPH fluorescence decrease slope, 10 min; at 10 µM; stronger effect = lower value.
Test [6] addresses Alpha-2C adrenergic receptor (Homo sapiens) (UniProt P18825). In words: modulators of alpha2C/GIRK thallium flux, primary screen, cell-based, HEK293 alpha2C/GIRK1/2 (AID 624;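 active means fluorescence slope after compound addition differing from the mean of all screened samples at 99.7% confidence, in either direction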;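 further: slope of fluorescence ratio to pre-addition baseline per second over 15 to 24 s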). The following applies: thallium flux BTC fluorescence, at 10 µM, actives lie on both sides.
The nature of test [7]: inhibitors of Sendai virus-induced IRF3 signaling, primary screen, TLR/RLR signaling modifier project, cell-based, Sendai virus stimulus, luciferase, 10K MLSCN set (AID 602276;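 active means inhibition at or above 50% at 10 µM; inactive means inhibition below 50%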;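 further: firefly luciferase from ISG56 promoter only with Renilla not read in this screen; 0% = Sendai virus plus DMSO and 100% = medium plus DMSO without virus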). As to conditions: HEK293 RL24 IRF3 luciferase reporter, at 10 µM, stronger effect = higher value. On the technique in general: Reporter assays use an easily measured gene product as a stand-in for the process of interest.

The nature of test [8]: inhibitors of poly I:C-induced TLR3 signaling, primary screen, cell-based, poly I:C stimulus, luciferase, 10K MLSCN set (AID 602277;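 active means inhibition of the reporter signal at or above 50%; inactive means inhibition below 50%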). The following applies: HEK293-TLR3 RL24 IRF3 luciferase reporter, at 10 µM, stronger effect = higher value.

Sequence of Voltage-gated potassium channel subunit beta-2 (Rattus norvegicus) (P62483 whole entry, looked up): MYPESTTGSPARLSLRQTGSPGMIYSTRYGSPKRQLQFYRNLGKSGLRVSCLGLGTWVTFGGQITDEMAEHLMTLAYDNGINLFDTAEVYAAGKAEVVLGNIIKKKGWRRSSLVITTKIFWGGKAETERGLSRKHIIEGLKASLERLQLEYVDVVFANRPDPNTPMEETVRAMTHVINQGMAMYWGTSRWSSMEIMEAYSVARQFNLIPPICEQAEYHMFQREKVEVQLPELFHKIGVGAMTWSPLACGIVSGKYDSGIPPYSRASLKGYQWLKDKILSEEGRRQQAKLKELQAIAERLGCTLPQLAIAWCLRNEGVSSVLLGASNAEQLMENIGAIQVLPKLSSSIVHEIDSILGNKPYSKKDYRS
Sequence of Alpha-2C adrenergic receptor (Homo sapiens) (P18825 whole entry, looked up): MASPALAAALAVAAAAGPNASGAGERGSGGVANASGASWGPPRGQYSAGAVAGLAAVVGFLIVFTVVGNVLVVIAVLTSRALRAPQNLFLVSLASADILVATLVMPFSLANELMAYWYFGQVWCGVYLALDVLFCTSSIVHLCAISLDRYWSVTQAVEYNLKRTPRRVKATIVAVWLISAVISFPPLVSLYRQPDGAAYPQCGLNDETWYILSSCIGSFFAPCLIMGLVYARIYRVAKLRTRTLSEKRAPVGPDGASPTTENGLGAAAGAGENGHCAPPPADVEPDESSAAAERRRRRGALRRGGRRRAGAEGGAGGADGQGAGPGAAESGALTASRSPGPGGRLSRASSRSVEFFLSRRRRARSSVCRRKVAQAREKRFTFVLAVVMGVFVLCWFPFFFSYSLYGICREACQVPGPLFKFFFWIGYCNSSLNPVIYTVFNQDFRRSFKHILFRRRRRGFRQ

Consider `COc1cccc(N(C(=O)c2ccco2)C(C(=O)NC2CCCC2)c2ccc(N(C)C)cc2)c1` (centres undefined), for which, in test [1], the cell count came to 582. Further, the inhibition is -1.6% (inactive) in test [1], 5.4% (inactive) in test [3], 6.61% (inactive) in test [7] and 15.9% (inactive) in test [8]. The inhibition of aggregation in test [2] was -38.4% (inactive). In addition, the nuclei count in test [2] came out at 98.6%; in test [3] it was 77.9%. Also, the fluorescence slope in test [4] was -0.44 (inactive). In addition, the NADPH fluorescence slope in test [5] is -0.000142 (inactive). In addition, in test [6], the slope is 0.00648 (inactive).

With `O=C(c1cccs1)N(Cc1ccco1)Cc1cc2ccccc2[nH]c1=O`, the cell count in test [1] is 420. For the same compound, the inhibition in test [1] is 6.2% (inactive); in test [3], -40% (inactive); in test [7] it was -11% (inactive); in test [8] it was -8.09% (inactive). Further, in test [2], the inhibition of aggregation is -7.1% (inactive). Further, the nuclei count in test [2] is 107%; in test [3], 84.3%. In addition, in test [4], the fluorescence slope is -0.343 (inactive). Also, in test [5], the NADPH fluorescence slope is -3.2e-05 (inactive). Moreover, in test [6], the slope is 0.00483 (inactive).

For `CN(C)S(=O)(=O)Nc1ccccc1C(N)=O`, the cell count in test [1] turned out to be 425. Also, the inhibition in test [1] is -9.8% (inactive); in test [3] it was -21.7% (inactive); in test [7] it was 15.1% (inactive); in test [8], 11.7% (inactive). For the same compound, the inhibition of aggregation in test [2] is -9.1% (inactive). Further, the figures for the nuclei count in test [2] and in test [3] were 102% and 109%, respectively. In addition, the fluorescence slope in test [4] was -0.355 (inactive). Moreover, the NADPH fluorescence slope in test [5] is -3.8e-05 (inactive). The slope in test [6] is 0.00484 (inactive).

Regarding `O=C(CC(CC(=O)c1ccccc1)C(=O)O)c1ccccc1`, in test [1], the cell count was 393. Besides, the inhibition in test [1] was 8.7% (inactive); in test [3] it was -52.5% (inactive); in test [7], -0.637% (inactive); in test [8], -0.177% (inactive). Besides, in test [2], the inhibition of aggregation is -4.6% (inactive). The figures for the nuclei count in test [2] and in test [3] were 91.9% and 109%, respectively. The fluorescence slope in test [4] was -0.525 (inactive). Also, in test [5], the NADPH fluorescence slope was -3.8e-05 (inactive). In addition, the slope in test [6] was 0.0059 (inactive).

With `O=S(CC(O)COCc1ccc(Cl)cc1)c1ccccn1` (centres undefined), the cell count in test [1] came out at 420. Further, the inhibition is -7.1% (inactive) in test [1], -37% (inactive) in test [3], 18.9% (inactive) in test [7] and 23.8% (inactive) in test [8]. Further, the inhibition of aggregation in test [2] is -11.3% (inactive). The nuclei count in test [2] is 107%; in test [3], 127%. Besides, the fluorescence slope in test [4] is -0.442 (inactive). Besides, the NADPH fluorescence slope in test [5] is 6.3e-05 (inactive). Moreover, in test [6], the slope was 0.00586 (inactive).

Turning to `Cn1nc(-c2ccc(N3CCCCC3)c(NC(=O)c3ccco3)c2)c2ccccc2c1=O`, the cell count in test [1] amounted to 672. Also, the inhibition in test [1] is -15.6% (inactive); in test [3], 32.2% (inactive); in test [7] it was 13.4% (inactive); in test [8], 75.2% (active). The inhibition of aggregation in test [2] is -14.2% (inactive). Besides, the results for the nuclei count in test [2] and in test [3] were 62.8% and 84.4%, respectively. For the same compound, the fluorescence slope in test [4] is -0.5 (inactive). In addition, the NADPH fluorescence slope in test [5] was -5.2e-06 (inactive). Also, in test [6], the slope was 0.00571 (inactive).

Regarding `COc1ccc(NC(=O)CSc2nc3c(c(=O)n2-c2ccc(F)cc2)SCC3)c(OC)c1`, the cell count in test [1] stood at 339. Moreover, the inhibition in test [1] was 0.6% (inactive); in test [3], -407% (inactive); in test [7], 19.4% (inactive); in test [8], 26.7% (inactive). In addition, the inhibition of aggregation in test [2] is -14.2% (inactive). In addition, the values for the nuclei count in test [2] and in test [3] were 109% and 114%, respectively. The fluorescence slope in test [4] is -0.474 (inactive). Further, the NADPH fluorescence slope in test [5] was -1.7e-05 (inactive). Further, the slope in test [6] was 0.00491 (inactive).

For `Cc1cc(=O)[nH]c(S/C=C/c2ccccc2)n1`, the cell count in test [1] was 427. Besides, the inhibition in test [1] was -1.8% (inactive); in test [3] it was 1.2% (inactive); in test [7] it was -28.9% (inactive); in test [8], -89.2% (inactive). For the same compound, the inhibition of aggregation in test [2] was -8.6% (inactive). Further, the nuclei count in test [2] worked out at 103%; in test [3] it was 80.7%. In addition, the fluorescence slope in test [4] is -0.603 (inactive). The NADPH fluorescence slope in test [5] was -2e-05 (inactive). Besides, the slope in test [6] was 0.00593 (inactive).

On to `CCOc1ccc(NC2c3ccccc3C(=O)N2Cc2ccco2)cc1` (centres undefined), for which the cell count in test [1] was found to be 695. The inhibition in test [1] is -6.7% (inactive); in test [3], -23.8% (inactive); in test [7], -13.3% (inactive); in test [8], -22.8% (inactive). Also, the inhibition of aggregation in test [2] was 6.4% (inactive). In addition, the nuclei count in test [2] stood at 47.6%; in test [3], 91.8%. For the same compound, in test [4], the fluorescence slope is -0.6 (inactive). The NADPH fluorescence slope in test [5] was 1.5e-05 (inactive). Moreover, the slope in test [6] was 0.00369 (inactive).

For the compound `CC1CCCN(c2ccc(C(=O)NCc3cccs3)cn2)C1` (centres undefined), in test [1], the cell count worked out at 632. Moreover, the inhibition in test [1] is -14.3% (inactive); in test [3] it was -67.5% (inactive); in test [7] it was -37.8% (inactive); in test [8], -71.3% (inactive). For the same compound, in test [2], the inhibition of aggregation is -22.9% (inactive). For the same compound, the nuclei count in test [2] came to 112%; in test [3] it was 139%. Moreover, in test [4], the fluorescence slope is -0.614 (inactive). Moreover, in test [5], the NADPH fluorescence slope was -6.9e-06 (inactive). Further, the slope in test [6] was 0.00612 (inactive).

As for `Cn1c(=O)c2c(nc(CN3CCc4ccccc4C3)n2Cc2cccc(Cl)c2)n(C)c1=O`, the cell count in test [1] is 646. Moreover, the inhibition in test [1] is 8% (inactive); in test [3], -22.8% (inactive); in test [7] it was 19.5% (inactive); in test [8], -58.7% (inactive). Further, the inhibition of aggregation in test [2] is 0.6% (inactive). Further, the nuclei count was found to be 102% in test [2] and 124% in test [3]. Also, the fluorescence slope in test [4] is -0.575 (inactive). For the same compound, the NADPH fluorescence slope in test [5] is -4.8e-05 (inactive). Also, the slope in test [6] is 0.00753 (inactive).

For `Cc1cnc(NC(=O)CSc2nc3ccccc3c(=O)[nH]2)s1`, in test [1], the cell count was found to be 281. The inhibition in test [1] is 8.9% (inactive); in test [3], 65% (active); in test [7], 2.98% (inactive); in test [8] it was -0.232% (inactive). For the same compound, the inhibition of aggregation in test [2] was -0.5% (inactive). In addition, the nuclei count was 99.4% in test [2] and 98.4% in test [3]. The fluorescence slope in test [4] was -0.427 (inactive). The NADPH fluorescence slope in test [5] was 5.1e-05 (inactive). Further, the slope in test [6] was 0.00477 (inactive).

Turning to `COC(=O)C1=C(C)NC(C)=C(C(=O)OC)C1C(=O)OC1CCCCC1=O` (centres undefined), in test [1], the cell count was 487. In addition, the inhibition in test [1] is 8.7% (inactive); in test [3], 61.1% (active); in test [7] it was 1.65% (inactive); in test [8] it was 27.7% (inactive). Also, in test [2], the inhibition of aggregation was 32.7% (inactive). Also, the values for the nuclei count in test [2] and in test [3] were 87.8% and 80.2%, respectively. In addition, the fluorescence slope in test [4] is -0.425 (inactive). Moreover, in test [5], the NADPH fluorescence slope is -3.3e-06 (inactive). In addition, the slope in test [6] is 0.00528 (inactive).

As to `Cc1cc(S(=O)(=O)N2CCN(c3ccccc3C)CC2)ccc1F`, in test [1], the cell count was 651. The inhibition in test [1] is -8.1% (inactive); in test [3], -131% (inactive); in test [7], 14.2% (inactive); in test [8], 28.2% (inactive). Further, the inhibition of aggregation in test [2] was -13.5% (inactive). Moreover, the nuclei count is 103% in test [2] and 125% in test [3]. The fluorescence slope in test [4] is -0.462 (inactive). Besides, the NADPH fluorescence slope in test [5] is 1.6e-05 (inactive). In addition, the slope in test [6] was 0.00665 (inactive).
